Hit rate of the full screen: of about 1,500 compounds, about 890 (59%) were called active.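 Rule for the calls: active = inhibition of the choline-evoked signal at any tested dose together with a fitted dose-response curve; inactive = no inhibition at any dose or no curve.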 So high a share suggests a set chosen from earlier hits. These entries were drawn from the full list. Measured potencies and affinities stand elsewhere.
Biological target: High affinity choline transporter 1 (Homo sapiens) (UniProt Q9GZV3)
Sequence (Q9GZV3 whole entry, looked up): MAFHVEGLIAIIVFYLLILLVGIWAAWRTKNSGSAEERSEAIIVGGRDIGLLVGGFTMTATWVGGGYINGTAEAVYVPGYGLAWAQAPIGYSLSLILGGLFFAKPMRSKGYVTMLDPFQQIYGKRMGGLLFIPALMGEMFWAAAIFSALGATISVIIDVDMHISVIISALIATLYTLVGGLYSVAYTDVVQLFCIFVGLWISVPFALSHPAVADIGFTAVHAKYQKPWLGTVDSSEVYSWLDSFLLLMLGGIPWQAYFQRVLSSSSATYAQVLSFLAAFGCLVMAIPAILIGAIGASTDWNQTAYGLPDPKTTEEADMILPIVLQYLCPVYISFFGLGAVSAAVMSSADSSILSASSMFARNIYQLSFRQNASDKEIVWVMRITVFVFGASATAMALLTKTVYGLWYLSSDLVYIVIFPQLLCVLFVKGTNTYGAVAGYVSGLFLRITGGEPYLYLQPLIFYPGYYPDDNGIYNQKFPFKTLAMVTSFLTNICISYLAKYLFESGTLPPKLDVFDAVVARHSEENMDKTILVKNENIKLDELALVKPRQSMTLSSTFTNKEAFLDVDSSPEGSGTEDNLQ
Test: human choline transporter blockers, potency – cell-based, 5-point CRC, membrane potential dye, dose response (AID 504840);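 note: 0% = buffer-only response and 100% = EC90 choline response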
Conditions: HEK293-CHT, choline-induced depolarization, CHT with LV-to-AA double alanine mutation; series mostly up to 37 µM; inhibition: at the top concentration

inhibition, inactive:
COc1cc(/C=C2/S/C(=N/S(=O)(=O)Cc3ccccc3)NC2=O)c([N+](=O)[O-])cc1OC 47.3%, COc1ccc(NC(=O)CSc2nccn2Cc2ccccc2)cc1 46.5%, CCN(C(=O)c1cc2c(=O)n3ccccc3nc2n1CCCOC)C1CCCCC1 37.4%, O=C(NCCCn1ccnc1)C(=O)c1cn(CC(=O)N2CCCCCC2)c2ccccc12 57.4%, O=C(c1cn(-c2ccccc2)nc1-c1ccc(Cl)cc1)N1CCOCC1 15.1%, N/C(=N\O)c1ccc(N2CCN(c3ncccc3C(F)(F)F)CC2)nc1 45.6%, O=S(=O)(NCc1csc(-c2cccs2)n1)c1ccc(Cl)cc1 32.1%, CCOc1ccc([C@@H]2CC=C(C(=O)O)[C@H](c3cccc(Cl)c3)N2S(=O)(=O)c2ccc(C)cc2)cc1 9.24%, Cc1ccc(S(=O)(=O)N2[C@@H](c3ccc(F)cc3)C(C(=O)O)=CC[C@H]2c2ccc(C(C)C)cc2)cc1 40.1%, CCn1c(N2CCN(S(=O)(=O)c3ccc(Cl)cc3)CC2)nc2ccccc21 55.8%, COc1ccccc1OCC(=O)NCCS(=O)(=O)N1CCN(c2ccccc2)CC1 27.9%, CCCCn1c(SCC(=O)Nc2cccc(OC)c2)nc2ccc(N3CCOCC3)cc2c1=O 38.3%, CCOC(=O)c1ccc(CC(=O)c2ccc(O)cc2O)o1 31.9%, CCCc1cc(C(=O)Cc2ccc(F)cc2)c(O)cc1O 51.2%, Cc1ccc(-n2c(C)cc(=O)cc2C)c(C)c1 44.1%, CCCOc1ccc(C(=O)NNC(=S)NC(=O)c2ccco2)cc1 59.3%, CC[C@H](C)[C@H](NC(=O)c1ccc(Cl)cc1)C(=O)OCC(=O)c1ccc2c(c1)NC(=O)CO2 37%, CC(NC(=O)/C(C#N)=C/c1ccc([N+](=O)[O-])o1)c1ccccc1 (stereo unspecified) 49.6%, CCCCNC(=O)/C(C#N)=C/c1ccc(-c2ccc(S(=O)(=O)N3CCOCC3)cc2)o1 27.3%, Cc1ccc(N=Cc2cc(Cc3ccccc3Cl)cc([N+](=O)[O-])c2O)c(O)c1 43.4%, CN1C[C@@H]2C(c3ccc(C(F)(F)F)cc3)C3(c4cccnc4)CC2(C3)[C@H]1c1ccccc1 (stereo partly specified) 37.1%, COc1cc(C(CCN2CCCCC2)c2c(OC)cc(OC)c3c(-c4ccccc4)cc(=O)oc23)cc(OC)c1OC (stereo unspecified) 59.1%, COCCCn1c(SCC(=O)Nc2sc3c(c2C#N)CCCC3)nnc1-c1ccncc1 26.6%, Cc1ccc(C(=O)CSc2n[nH]c(-c3ccco3)n2)cc1C 36.4%, CCN(CC(=O)NCc1cccs1)S(=O)(=O)c1ccc(C(C)C)cc1 51.1%, CS(=O)(=O)n1nc(OC(=O)c2cccc3ccccc23)cc1N 40.2%, COc1ccc(Cc2nnc(NC(=O)c3ccccc3[N+](=O)[O-])s2)cc1 56.9%, O=C(O)c1ccccc1NSc1ccccc1[N+](=O)[O-] 34.3%, COc1cc(OC)c2c(-c3ccccc3)cc(=O)oc2c1C(CCN1CCCC(C)C1)c1ccc(N(C)C)cc1 (stereo unspecified) 42.6%, COc1ccc(C(CCN2CCCC2)c2c(OC)cc(OC)c3c(-c4ccccc4)cc(=O)oc23)cc1 (stereo unspecified) 49.9%, COc1cc(OC)c2c(-c3ccccc3)cc(=O)oc2c1C(CCN1CCCCC1)c1ccc2c(c1)OCO2 (stereo unspecified) 56.1%, COc1ccc(C(CCN2CCCC(C)C2)c2c(OC)cc(OC)c3c(-c4ccccc4)cc(=O)oc23)cc1 (stereo unspecified) 41.5%, COc1cc(OC)c2c(-c3ccccc3)cc(=O)oc2c1C(CCN1CCCCC1)c1ccc(N(C)C)cc1 (stereo unspecified) 49.8%, COc1cc(OC)c2c(-c3ccccc3)cc(=O)oc2c1C(CCN1CCCC1)c1ccc2c(c1)OCO2 (stereo unspecified) 53.8%, O=C(Nc1nonc1-c1ccc(Cl)cc1)c1ccco1 15.7%, Cc1ccc[n+](CC(=O)Nc2cc(C(F)(F)F)ccc2N2CCOCC2)c1 72.7%, COc1ccc(N(C)S(=O)(=O)c2cccc(C(=O)NC3CCC(C)CC3)c2)cc1 (stereo unspecified) 22.7%, CC(=O)N1CCN(S(=O)(=O)c2cccc(C(=O)NC3CCC(C)CC3)c2)CC1 (stereo unspecified) 19.6%, CN1CCN(S(=O)(=O)c2cccc(C(=O)NC3CCCc4ccccc43)c2)CC1 (stereo unspecified) 60.3%, CC1CCCC(NC(=O)c2cccc(N3CCCC3=O)c2)C1C (stereo unspecified) 46%, Cc1ccnc(SCc2cc(=O)c(OC(=O)c3ccc(S(=O)(=O)N(C)C)cc3)co2)n1 61.1%, O/N=C/c1ccnc(SCc2ccccc2)n1 35.9%, Cc1cc(C)nc(SCc2cc(=O)c(OC(=O)c3cc([N+](=O)[O-])ccc3Cl)co2)n1 75.3%, CCCCNS(=O)(=O)c1ccc2nc(SCC(=O)c3ccccc3OC)[nH]c2c1 71.7%, Cc1cc(=O)[nH]c(SCC(=O)c2ccc(C)c(C)c2)n1 58.9%, C=CCNS(=O)(=O)c1ccc(N2C(=O)c3ccccc3C2=O)cc1 16.9%, CC(NC(=O)c1ccc(N2CCNCC2)c([N+](=O)[O-])c1)C12CC3CC(CC(C3)C1)C2 (stereo unspecified) 54.6%, Cc1[nH]n(-c2cccc(Cl)c2)c(=O)c1-c1ccccc1 41.6%, COc1ccc2c(c1)CC(C)C/C2=N\NC(=O)c1ccco1 (stereo unspecified) 29.7%, NC(=O)CC(NC(=O)c1ccccc1)c1ccc(N2CCc3ccccc3C2)c([N+](=O)[O-])c1 (stereo unspecified) 64.7%, NC(=O)CC(NC(=O)c1ccc(Br)cc1)c1ccc(N2CCCCCC2)c([N+](=O)[O-])c1 (stereo unspecified) 44.8%, NC(=O)CC(NC(=O)c1ccc(Br)cc1)c1ccc(N2CCCCCCC2)c([N+](=O)[O-])c1 (stereo unspecified) 30.9%, CCC(CC)Nc1ccc(C(CC(N)=O)NC(=O)c2ccccc2)cc1[N+](=O)[O-] (stereo unspecified) 62.7%, COC(=O)CCCCCCCCCC[N+]1(C)CCCCC1 61.3%, O=S(=O)(Nc1nc2ccccc2s1)c1ccc(Br)s1 28%, COc1ccc(CN2CCN(CC=C(C)C)C(CCO)C2)cc1Cn1cccn1 (stereo unspecified) 27.2%, O=C(O)c1ccc(-c2nc(-c3ccccc3Cl)cs2)cc1 47.3%, O=C(O)c1ccc(/C=C2\COc3ccccc3C2=O)cc1 63.5%, Cc1cc(C)c2nc(N3CCCN(C(=O)c4cnccn4)CC3)c(C#N)cc2c1 61.6%, Cc1ccc(Nc2nnc(-c3ccc(N4CCOCC4)c([N+](=O)[O-])c3)c3ccccc23)cc1 36.8%, CN1/C(=C\C=Nc2cc(S(=O)(=O)N3CCOCC3)ccc2N2CCOCC2)C(C)(C)c2ccccc21 71.3%
